Experimental data as given in PubChem BioAssay (EPA / NIEHS).
Records with an inconclusive call do not appear. Activity calls are given as the source filed them. The calls were made as follows: active = hit-call score of the fitted dose curve at least 0.9, where 1 is the maximum; inconclusive = response in the unintended direction; inactive = score below 0.9.

Assays:
[1] = target: Adenosine receptor A1 (Bos taurus) (UniProt P28190); test: NVS_GPCR_bAdoR_NonSelective: NovaScreen (NVS) G Protein-Coupled Receptor Assay for bovine Adenosine Receptor (AdoR), Non-selective Binding (AID 2283244)
In short: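 Bovine striatal membranes, radioligand displacement binding, 1 h after dosing, filter-based scintillation counting. Screened in duplicate at 25 uM, then concentration-response up to 50 uM; loss of specific binding relative to DMSO.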

[2] = test system: guinea pig Leukotriene B4 Receptor (LTB4), gene 100379538; test: NVS_GPCR_gLTB4: NovaScreen (NVS) G Protein-Coupled Receptor Assay for guinea pig Leukotriene B4 Receptor (LTB4) (AID 2283247)
In short: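 Radioligand displacement on guinea pig spleen membranes, filter-based scintillation counting 2 h after dosing. Primary duplicate single point at 25 uM; hits over threshold (e.g. 30% inhibition) run in concentration-response up to 50 uM, DMSO baseline.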

[3] = target: guinea pig Leukotriene D4 Receptor (LTD4), CYSLTR1 (gene 100135514) (UniProt Q2NNR5); test: NVS_GPCR_gLTD4: NovaScreen (NVS) G Protein-Coupled Receptor Assay for guinea pig Leukotriene D4 Receptor (LTD4) (AID 2283248)
In short: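 Radioligand displacement on guinea pig lung membranes, 1 h incubation, filtration and scintillation counting; DMSO as negative control. Duplicate 25 uM primary screen, then singleton concentration-response up to 50 uM.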

[4] = test system: guinea pig Muscarinic, Peripheral (Mperiperal) Receptor, Non-selective Binding, gene 100379235; test: NVS_GPCR_gMPeripheral_NonSelective: NovaScreen (NVS) G Protein-Coupled Receptor Assay for guinea pig Muscarinic, Peripheral (Mperiperal) Receptor, Non-selective Binding (AID 2283250)
In short: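 Guinea pig bladder membranes, radioligand binding read 1 h after dosing by filter scintillation counting; loss of signal vs DMSO. Primary duplicate screen at 25 uM, then concentration-response up to 50 uM.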

[5] = target: bovine Dopamine Receptor (DR), Non-selective Binding, DRD1 (gene 281125) (UniProt Q95136); test: NVS_GPCR_bDR_NonSelective: NovaScreen (NVS) G Protein-Coupled Receptor Assay for bovine Dopamine Receptor (DR), Non-selective Binding (AID 2283241)
In short: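 Bovine striatal membranes; radioligand displacement read by filtration and scintillation counting 1 h after dosing, loss of signal vs DMSO. Screened in duplicate at 25 uM, then concentration-response for hits.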

[6] = target: human Serotonin, 5-Hydroxytryptamine Receptor 2A (5HT2A), HTR2A (gene 3356) (UniProt P28223); test: NVS_GPCR_h5HT2A: NovaScreen (NVS) G Protein-Coupled Receptor Assay for human Serotonin, 5-Hydroxytryptamine Receptor 2A (5HT2A) (AID 2283249)
In short: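 Human cortex membranes, cell-free radioligand binding; filter-based scintillation read 1.5 h after dosing. Duplicate screen at 25 uM first; displacement of specific binding (loss of signal) versus DMSO.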

[7] = target: rat Constitutive Nitric Oxide Synthase (CNOS), Nos1 (gene 24598) (UniProt P29476); test: NVS_ENZ_rCNOS: NovaScreen (NVS) Enzymatic Assay for rat Constitutive Nitric Oxide Synthase (CNOS) (AID 2283236)
In short: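 Enzyme activity in rat brain membrane preparation, read 1 h after dosing by filter-based radiometric scintillation counting. Primary screen in duplicate at 25 uM; actives (e.g., ≥30% inhibition) then run in concentration-response up to 50 uM.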

[8] = target: sheep Cyclooxygenase-1 (Cox1), PTGS1 (gene 443551) (UniProt P05979); test: NVS_ENZ_oCOX1: NovaScreen (NVS) Enzymatic Assay for sheep Cyclooxygenase-1 (Cox1) (AID 2283239);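 also: actives reduce cyclooxygenase activity so potencies are for inhibitors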
In short: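 Tested in duplicate at 25 uM, then in concentration series if active, against seminal vesicle extract from sheep. Enzyme activity was measured colorimetrically at 0.66 hour and normalised to DMSO.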

[9] = test system: bovine Histamine 1 Receptor (H1), gene 281231; test: NVS_GPCR_bH1: NovaScreen (NVS) G Protein-Coupled Receptor Assay for bovine Histamine 1 Receptor (H1) (AID 2283246)
In short: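 Radioligand displacement on bovine cerebellar membranes, 1 h after dosing, filter-based scintillation read-out; loss of signal vs DMSO. Duplicate single-concentration screen at 25 uM, then concentration-response up to 50 uM for hits.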

[10] = NVS_GPCR_bNPY_NonSelective: NovaScreen (NVS) G Protein-Coupled Receptor Assay for bovine Neuropeptide Y (NPY) Receptor, Non-selective Binding (AID 2283245)
Experimental: NVS_GPCR_bNPY_NonSelective is a biochemical, single-readout assay that uses extracted gene-proteins from Bovine hippocampal membranes in a tissue-based cell-free assay. Measurements were taken 1 hour after chemical dosing in a 96-well plate.NVS_GPCR_bNPY_NonSelective is one of one assay component(s) measured or calculated from the NVS_GPCR_bNPY_NonSelective assay. It is designed to make measurements of radioligand binding, a form of binding reporter, as detected with scintillation counting signals by Filter-based radiodetection technology.Data from the assay component NVS_GPCR_bNPY_NonSelective was analyzed into 1 assay endpoint. This assay endpoint, NVS_GPCR_bNPY_NonSelective, was analyzed in the positive analysis fitting direction relative to DMSO as the negative control and baseline of activity. Using a type of binding reporter, loss-of-signal activity can be used to understand changes in the binding as they relate to the gene NPY. Furthermore, this assay endpoint can be referred to as a primary readout, because the performed assay has only produced 1 assay endpoint. To generalize the intended target to other relatable targets, this assay endpoint is annotated to the gpcr intended target family, where the subfamily is rhodopsin-like receptor. […]

Chain of Adenosine receptor A1 (Bos taurus) (P28190 whole entry, looked up): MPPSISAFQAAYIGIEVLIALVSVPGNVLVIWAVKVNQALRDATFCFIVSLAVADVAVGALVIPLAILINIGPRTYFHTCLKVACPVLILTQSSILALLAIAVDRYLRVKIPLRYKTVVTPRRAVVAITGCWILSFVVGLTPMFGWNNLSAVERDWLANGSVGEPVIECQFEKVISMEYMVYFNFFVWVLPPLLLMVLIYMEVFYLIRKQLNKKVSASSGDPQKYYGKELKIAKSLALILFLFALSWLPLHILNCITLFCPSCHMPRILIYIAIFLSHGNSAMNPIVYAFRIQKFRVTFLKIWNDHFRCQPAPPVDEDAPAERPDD
Chain of guinea pig Leukotriene D4 Receptor (LTD4), CYSLTR1 (gene 100135514) (Q2NNR5 whole entry, looked up): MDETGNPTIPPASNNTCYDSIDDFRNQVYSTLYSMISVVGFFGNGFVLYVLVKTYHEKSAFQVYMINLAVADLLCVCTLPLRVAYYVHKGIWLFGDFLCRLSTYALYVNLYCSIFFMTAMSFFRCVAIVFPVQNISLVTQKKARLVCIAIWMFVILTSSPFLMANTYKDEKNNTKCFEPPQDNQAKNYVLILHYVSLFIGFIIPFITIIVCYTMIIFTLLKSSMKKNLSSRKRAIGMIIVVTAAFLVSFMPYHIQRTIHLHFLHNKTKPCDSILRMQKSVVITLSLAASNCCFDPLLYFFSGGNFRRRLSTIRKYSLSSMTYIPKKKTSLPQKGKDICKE
Chain of sheep Cyclooxygenase-1 (Cox1), PTGS1 (gene 443551) (P05979 whole entry, looked up): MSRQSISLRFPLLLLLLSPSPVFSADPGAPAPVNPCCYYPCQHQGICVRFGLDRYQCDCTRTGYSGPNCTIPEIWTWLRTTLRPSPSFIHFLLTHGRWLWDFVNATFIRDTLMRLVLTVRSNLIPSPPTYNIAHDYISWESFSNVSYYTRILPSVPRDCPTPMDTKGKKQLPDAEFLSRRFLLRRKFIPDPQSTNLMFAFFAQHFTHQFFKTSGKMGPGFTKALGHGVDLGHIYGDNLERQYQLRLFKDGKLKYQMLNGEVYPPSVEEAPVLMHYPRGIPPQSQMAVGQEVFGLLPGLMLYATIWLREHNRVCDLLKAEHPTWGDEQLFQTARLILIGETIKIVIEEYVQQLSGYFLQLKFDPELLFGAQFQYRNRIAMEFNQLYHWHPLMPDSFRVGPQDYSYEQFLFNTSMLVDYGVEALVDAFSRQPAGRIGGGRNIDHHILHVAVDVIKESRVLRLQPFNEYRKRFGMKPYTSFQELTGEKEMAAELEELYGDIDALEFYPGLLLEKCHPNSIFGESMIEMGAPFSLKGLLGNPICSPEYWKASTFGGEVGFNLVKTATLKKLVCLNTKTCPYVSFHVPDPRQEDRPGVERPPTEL
Chain of human Serotonin, 5-Hydroxytryptamine Receptor 2A (5HT2A), HTR2A (gene 3356) (P28223 whole entry, looked up): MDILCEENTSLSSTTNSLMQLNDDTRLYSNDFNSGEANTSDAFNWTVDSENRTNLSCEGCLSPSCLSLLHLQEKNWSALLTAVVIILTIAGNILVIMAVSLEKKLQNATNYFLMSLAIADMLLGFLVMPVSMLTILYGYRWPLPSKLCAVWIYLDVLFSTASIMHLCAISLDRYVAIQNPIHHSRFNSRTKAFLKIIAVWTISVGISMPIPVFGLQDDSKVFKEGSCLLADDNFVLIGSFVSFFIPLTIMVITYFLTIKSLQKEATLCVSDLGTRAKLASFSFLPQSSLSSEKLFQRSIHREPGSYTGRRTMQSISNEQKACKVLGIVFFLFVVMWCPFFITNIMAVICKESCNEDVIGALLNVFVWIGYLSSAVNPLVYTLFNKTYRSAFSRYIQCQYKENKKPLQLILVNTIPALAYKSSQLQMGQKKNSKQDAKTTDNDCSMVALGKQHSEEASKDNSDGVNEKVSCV
Chain of rat Constitutive Nitric Oxide Synthase (CNOS), Nos1 (gene 24598) (P29476 whole entry, looked up): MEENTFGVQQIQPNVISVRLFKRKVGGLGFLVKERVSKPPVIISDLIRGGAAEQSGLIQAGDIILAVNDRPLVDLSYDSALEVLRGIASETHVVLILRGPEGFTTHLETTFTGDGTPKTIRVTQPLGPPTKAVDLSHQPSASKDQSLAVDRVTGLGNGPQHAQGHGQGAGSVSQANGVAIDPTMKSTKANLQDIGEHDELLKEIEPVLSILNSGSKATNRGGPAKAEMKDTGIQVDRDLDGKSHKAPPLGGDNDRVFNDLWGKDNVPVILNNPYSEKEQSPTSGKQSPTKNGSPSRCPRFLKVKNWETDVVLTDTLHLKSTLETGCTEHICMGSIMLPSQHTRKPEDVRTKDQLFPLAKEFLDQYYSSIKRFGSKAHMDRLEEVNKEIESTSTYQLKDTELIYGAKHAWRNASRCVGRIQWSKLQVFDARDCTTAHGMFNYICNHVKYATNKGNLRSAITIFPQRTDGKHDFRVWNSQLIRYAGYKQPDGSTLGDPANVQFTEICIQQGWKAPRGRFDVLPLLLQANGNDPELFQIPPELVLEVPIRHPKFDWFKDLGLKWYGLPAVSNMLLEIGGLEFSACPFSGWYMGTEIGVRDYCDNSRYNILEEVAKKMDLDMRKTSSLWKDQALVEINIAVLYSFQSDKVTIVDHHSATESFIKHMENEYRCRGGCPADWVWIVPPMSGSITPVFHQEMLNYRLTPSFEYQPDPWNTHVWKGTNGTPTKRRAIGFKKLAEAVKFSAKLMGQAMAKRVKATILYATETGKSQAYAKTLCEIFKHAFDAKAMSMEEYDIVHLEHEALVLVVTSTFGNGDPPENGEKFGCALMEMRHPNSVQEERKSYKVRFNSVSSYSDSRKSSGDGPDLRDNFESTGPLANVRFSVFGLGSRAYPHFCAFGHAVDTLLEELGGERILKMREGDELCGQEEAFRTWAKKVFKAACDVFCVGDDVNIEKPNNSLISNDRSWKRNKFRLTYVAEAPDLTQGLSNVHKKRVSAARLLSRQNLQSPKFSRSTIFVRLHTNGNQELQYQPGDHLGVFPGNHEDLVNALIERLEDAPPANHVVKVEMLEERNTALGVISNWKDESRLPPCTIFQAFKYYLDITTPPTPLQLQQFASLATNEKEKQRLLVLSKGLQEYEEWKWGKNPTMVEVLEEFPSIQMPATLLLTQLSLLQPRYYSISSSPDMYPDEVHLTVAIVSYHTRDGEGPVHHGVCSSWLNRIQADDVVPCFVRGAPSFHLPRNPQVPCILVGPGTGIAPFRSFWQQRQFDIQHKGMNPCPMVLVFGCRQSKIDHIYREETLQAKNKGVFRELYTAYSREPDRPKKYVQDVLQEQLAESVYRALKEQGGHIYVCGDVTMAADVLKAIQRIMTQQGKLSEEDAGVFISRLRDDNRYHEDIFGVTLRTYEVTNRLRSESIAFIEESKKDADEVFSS
Chain of bovine Dopamine Receptor (DR), Non-selective Binding, DRD1 (gene 281125) (Q95136 whole entry, looked up): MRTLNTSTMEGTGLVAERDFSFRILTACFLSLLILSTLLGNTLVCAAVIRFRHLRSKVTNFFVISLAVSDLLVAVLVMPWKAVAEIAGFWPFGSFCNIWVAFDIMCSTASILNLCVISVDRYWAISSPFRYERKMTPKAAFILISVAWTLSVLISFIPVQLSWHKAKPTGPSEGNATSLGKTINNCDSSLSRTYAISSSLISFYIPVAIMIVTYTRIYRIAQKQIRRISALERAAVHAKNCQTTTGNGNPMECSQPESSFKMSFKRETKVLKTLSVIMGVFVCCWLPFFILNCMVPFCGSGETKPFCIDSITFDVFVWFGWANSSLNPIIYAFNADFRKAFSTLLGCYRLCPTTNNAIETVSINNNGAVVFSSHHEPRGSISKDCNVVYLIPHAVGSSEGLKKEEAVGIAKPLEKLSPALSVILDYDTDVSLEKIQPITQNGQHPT

Q: Which outcome [1] does the source give for `Nc1cccc2c(N)cccc12` here?
A: Its outcome is “inactive”.

Q: For `Cc1cc(CCN2CCN(c3nsc4ccccc34)CC2)cc2c1NC(=O)CC2(C)C`, which outcome [1] is on record?
A: Its outcome is “inactive”.

Q: What about the outcome [2] of the same compound?
A: Its outcome is “inactive”.

Q: What about the outcome [3] of the same compound?
A: The outcome was “inactive”.

Q: With `CN1CCC[C@H]1c1cccnc1` as the compound, how does the outcome [4] read?
A: Its outcome is “inactive”.

Q: For `CC(=O)NC1(c2cccc(F)c2)CCN(CC[C@@]2(c3ccc(Cl)c(Cl)c3)CN(c3ccccc3)C(=O)CO2)CC1`, which AC50 [5] is on record?
A: Its AC50 is 11.3 µM (active).

Q: What about the AC50 [6] of the same compound?
A: Its AC50 is 1.9 µM (active).

Q: And the AC50 [4]?
A: The AC50 was 20.8 µM (active).

Q: Which results are given for `CCCCCCCC(=O)O`?
A: outcome [3]: inactive; outcome [4]: inactive

Q: For `CCN(CC)CCNc1ccc(CNC=O)c2sc3ccc(OC)cc3c(=O)c12`, which AC50 [1] is on record?
A: Its AC50 is 4.38 µM (active).

Q: What about the AC50 [4] of the same compound?
A: Its AC50 is 5.83 µM (active).

Q: What does the source list for `NC(=O)N1C(=O)C(C(=O)c2cc(Cl)cs2)c2cc(F)c(Cl)cc21` (stereo unspecified)?
A: outcome [7]: inactive; outcome [1]: inactive; AC50 [2]: 0.585 µM (active)

Q: With `Oc1cc2ccccc2c2ccccc12` as the compound, how does the AC50 [8] read?
A: Its AC50 is 27.7 µM (active).

Q: For `C#C[C@]1(O)CC[C@H]2[C@@H]3CCC4=CC(=O)CC[C@@H]4[C@H]3CC[C@@]21C`, which outcome [9] is on record?
A: Its outcome is “inactive”.

Q: With `O=c1c(-c2ccc(O)cc2)coc2cc(O)ccc12` as the compound, how does the outcome [6] read?
A: Its outcome is “inactive”.

Q: For `CN1CCN(c2ccccc2/C=C2\SCCN(c3ccc(Cl)c(Cl)c3)C2=O)CC1`, which outcome [7] is on record?
A: The outcome was “inactive”.

Q: And the AC50 [6]?
A: The AC50 was 1.9 µM (active).

Q: Which AC50 [8] does the source give for `CCCCCCCCCCCCc1ccccc1S(=O)(=O)O` here?
A: The AC50 was 9.01 µM (active).

Q: What about the AC50 [2] of the same compound?
A: Its AC50 is 7.5 µM (active).

Q: And the AC50 [3]?
A: The AC50 was 25 µM (active).

Q: With `CCc1ccc(CCOc2ccc(CC3SC(=O)NC3=O)cc2)nc1` (stereo unspecified) as the compound, how does the AC50 [7] read?
A: The AC50 was 4.25 µM (active).

Q: For `CC(C)CCCCCCOC(=O)CCCCC(=O)OCCCCCCC(C)C`, which outcome [7] is on record?
A: Its outcome is “inactive”.

Q: With `c1ccc2cc3c(ccc4ccccc43)cc2c1` as the compound, how does the AC50 [5] read?
A: Its AC50 is 32.8 µM (active).

Q: What about the outcome [9] of the same compound?
A: The outcome was “inactive”.

Q: Which outcome [8] does the source give for `N#C[C@@H]1CC(F)(F)CN1C(=O)CNC1CC2CCC(C1)N2c1ncccn1` (stereo partly specified) here?
A: The outcome was “inactive”.

Q: For `CCCOc1sc(C(=O)N2CCC(c3cc(CN)ccc3F)CC2)c(C)c1Br`, which outcome [7] is on record?
A: Its outcome is “inactive”.

Q: What about the AC50 [10] of the same compound?
A: Its AC50 is 36.3 µM (active).

Q: What about the AC50 [6] of the same compound?
A: The AC50 was 14.3 µM (active).

Q: What about the AC50 [4] of the same compound?
A: Its AC50 is 23.2 µM (active).

Q: For `c1ccc2c(c1)ccc1ccccc12`, which AC50 [7] is on record?
A: The AC50 was 1.16 µM (active).

Q: With `Cc1oc(-c2ccccc2)nc1CCOc1ccc(C[C@H](Nc2ccccc2C(=O)c2ccccc2)C(=O)O)cc1` as the compound, how does the AC50 [8] read?
A: The AC50 was 26.5 µM (active).

Q: And the outcome [10]?
A: The outcome was “inactive”.

Q: And the outcome [2]?
A: Its outcome is “inactive”.

Q: What about the outcome [3] of the same compound?
A: The outcome was “inactive”.

Q: With `CCCOC(=O)c1ccc(O)cc1` as the compound, how does the outcome [2] read?
A: The outcome was “inactive”.

Q: Which outcome [1] does the source give for `O=C(O)Cc1cc(I)c(Oc2cc(I)c(O)c(I)c2)c(I)c1` here?
A: The outcome was “inactive”.

Q: With `CC(C)(C)c1cc(C(C)(C)C)c(O)c(C(C)(C)C)c1` as the compound, how does the outcome [6] read?
A: The outcome was “inactive”.

Q: For `Oc1cccc(O)c1`, which AC50 [8] is on record?
A: Its AC50 is 10.4 µM (active).

Q: Which outcome [1] does the source give for `CC(C)(C)c1ccc(O)c(C(C)(C)C)c1` here?
A: Its outcome is “inactive”.

Q: Which results are given for `CC[C@H](C)[C@@H](C(=O)O)n1sc2ccccc2c1=O`?
A: outcome [2]: inactive; outcome [3]: inactive

Q: For `NC(=O)N(O)[C@@H]1C=C[C@H](Oc2cccc(Oc3ccc(F)cc3)c2)C1`, which outcome [8] is on record?
A: Its outcome is “inactive”.

Q: With `COc1ccc([N+](=O)[O-])cc1N` as the compound, how does the AC50 [8] read?
A: The AC50 was 12.2 µM (active).
